Compounds without any hit were thinned out: in the full panel of roughly 83,000, 20% have a hit.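 48-hour exposure, single concentration, 96-well plates; percent growth endpoint where 0 means no net growth. Active: below 10.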 Values without a mark were called inactive. The source made the active and inactive calls.
Key:
Assay in all cases: NCI-60 one-dose screen, 48 h (100 = growth as untreated, 0 = no growth, -100 = all killed)
Details in all cases: 10 µM unless noted
DU-145 prostate = system: DU-145 prostate
K-562 leukemia = system: K-562 leukemia
MALME-3M melanoma = system: MALME-3M melanoma
MDA-MB-231 breast = system: MDA-MB-231 breast
RXF 393 renal = system: RXF 393 renal
SF-268 CNS = system: SF-268 CNS
SF-295 CNS = system: SF-295 CNS
SF-539 CNS = system: SF-539 CNS
UACC-257 melanoma = system: UACC-257 melanoma
M14 melanoma = system: M14 melanoma
HCT-15 colon = system: HCT-15 colon
HT29 colon = system: HT29 colon
SNB-75 CNS = system: SNB-75 CNS
SNB-19 CNS = system: SNB-19 CNS
U251 CNS = system: U251 CNS
PC-3 prostate = system: PC-3 prostate
SK-MEL-5 melanoma = system: SK-MEL-5 melanoma
UACC-62 melanoma = system: UACC-62 melanoma
LOX IMVI melanoma = system: LOX IMVI melanoma

SMILES | growth (DU-145 prostate) | growth (K-562 leukemia) | growth (MALME-3M melanoma) | growth (MDA-MB-231 breast) | growth (RXF 393 renal) | growth (SF-268 CNS) | growth (SF-295 CNS) | growth (SF-539 CNS) | growth (UACC-257 melanoma) | growth (M14 melanoma) | growth (HCT-15 colon) | growth (HT29 colon) | growth (SNB-75 CNS) | growth (SNB-19 CNS) | growth (U251 CNS) | growth (PC-3 prostate) | growth (SK-MEL-5 melanoma) | growth (UACC-62 melanoma) | growth (LOX IMVI melanoma)
CN(C)c1ccc(/C=C(\C#N)c2nc3ccccc3n2C)cc1 | 25.7% | 32% | 61.7% | 48.8% | 3.51% (active) | 52.6% | 13.1% | 11.6% | 43.9% | 34.4% | 28.5% | 13.7% | 7.56% (active) | 68.6% | 30.3% | 35.7% | 14.5% | 35% | 46.2%
CC(C)[C@H](CN)NC[C@H](C)NS(=O)(=O)c1ccc(C(C)(C)C)cc1 | 105% | 85.7% | 97.8% | 117% | 89.9% | 93.5% | 104% | 96.9% | 96.4% | 97.3% | 99.3% | 65.5% | 84.2% | 111% | 87.1% | 83.5% | 86.8% | 111% | 99.9%
O=C(Cn1nncc1CN1C(=O)CSC1=O)Nc1ccc(F)cc1 | 105% | 104% | 97.5% | 109% | 108% | 94.7% | 103% | 97.8% | 107% | 102% | 102% | 105% | 85.9% | 101% | 104% | 101% | 99.5% | 93.5% | 94.9%
C[C@]12CCc3nc(Nc4ccc(O)cc4)sc3C1=CC[C@@H]1[C@@H]2CC[C@]2(C)/C(=N/NC(N)=S)CC[C@@H]12 | -62.4% (active) | -2.83% (active) | -60.5% (active) | -40.4% (active) | -67.6% (active) | -17% (active) | -8.62% (active) | 5.79% (active) | -9.35% (active) | -23.8% (active) | -48% (active) | -47.6% (active) | -2.86% (active) | -13.1% (active) | -70.3% (active) | -33.7% (active) | -61.2% (active) | -74.8% (active) | -52.5% (active)
COc1ccc(-c2cn(-c3cccc(C(=O)/C=C/c4ccc(O)c(OC)c4)c3)c(=O)[nH]2)cc1 | 6.8% (active) | 25.7% | 72.5% | 38.9% | -60.9% (active) | 19.1% | 15.2% | 10.5% | 40.3% | 51% | 8.88% (active) | -21.6% (active) | 1.36% (active) | 67.4% | 4.66% (active) | 20.2% | 22.7% | 40.8% | -13.9% (active)
Cc1ccc(NC(=O)Cn2nncc2CN2C(=O)CSC2=O)cc1C | 106% | 106% | 99% | 111% | 103% | 98.5% | 103% | 101% | 102% | 105% | 94.5% | 105% | 93.3% | 97.9% | 103% | 99.3% | 98.7% | 102% | 93.6%
Nc1ccc(N(O)/C=C2\C=CC=CC2=O)cc1N | 121% | 93.5% | 101% | 85.9% | 98.2% | 107% | 112% | 101% | 98.7% | 101% | 87% | 172% | 104% | 102% | 94.1% | 69.6% | 76.3% | 66.1% | 48.8%
COc1cccc2nc(Nc3cccc(NC(=O)c4ccc(N5CCN(C)CC5)c(C(F)(F)F)c4)c3)ccc12 | 29.4% | -49.1% (active) | -10.5% (active) | 29.5% | -2.23% (active) | 35.5% | -0.464% (active) | -27.9% (active) | -21.9% (active) | 10.1% | -10.4% (active) | -67.7% (active) | -7.68% (active) | 48.4% | -24.6% (active) | 22% | 48.8% | -38.4% (active) | -96.7% (active)

From PubChem BioAssay (NCI)
